Screens as filed in PubChem.
NPC1 prom act: activators of NPC1 promoter; 2.4% of 320,000 active; Potency, µM (highest dose often 9.22 µM), without a hit: top-dose activation, hits mostly activators; AID 485313; Huh7 NPC1 promoter luciferase reporter, 24 h; further: % of control where 0% means no effect; nearly all actives have a fitted effect of over 60% in size
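Huh7 reporter cells (NPC1 promoter driving luciferase) are dosed with compound for 24 h at 37 °C, 5% CO2; luciferase detection reagent is then added and luminescence measured after 10 min at ambient temperature.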
FLuc counter: firefly luciferase modulation, counter-screen for miR-21 project; Potency, µM (titrated, usually from 57.5 µM), for the others: top-dose activity change, negative = inhibition, actives largely listed as inhibitors; purified FLuc, Km substrates, luminescence inhibition; P08659; 6.9% of 360,000 active; AID 588342;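 further: plate controls were vehicle for no effect and reference inhibitor for full effect; nearly all actives have a fitted effect of over 55% in size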
Target sequence (P08659 whole entry, looked up): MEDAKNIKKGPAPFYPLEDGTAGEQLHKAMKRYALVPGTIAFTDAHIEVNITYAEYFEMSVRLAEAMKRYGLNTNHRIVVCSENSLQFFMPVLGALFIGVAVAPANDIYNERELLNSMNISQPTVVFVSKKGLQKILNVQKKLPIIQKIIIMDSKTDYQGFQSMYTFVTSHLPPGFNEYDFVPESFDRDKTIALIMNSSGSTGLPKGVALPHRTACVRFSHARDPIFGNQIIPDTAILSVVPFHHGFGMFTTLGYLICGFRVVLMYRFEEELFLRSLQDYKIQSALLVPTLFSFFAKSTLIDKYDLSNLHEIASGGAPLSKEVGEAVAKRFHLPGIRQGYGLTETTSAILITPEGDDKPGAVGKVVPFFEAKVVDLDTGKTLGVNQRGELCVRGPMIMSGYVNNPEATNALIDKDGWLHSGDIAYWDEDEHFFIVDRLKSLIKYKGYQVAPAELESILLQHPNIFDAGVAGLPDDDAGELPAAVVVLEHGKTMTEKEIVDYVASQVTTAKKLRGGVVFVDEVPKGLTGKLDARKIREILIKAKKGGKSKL
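Purified P. pyralis luciferase, 10 nM final, with Km-level 10 uM D-luciferin and 10 uM ATP in 50 mM Tris acetate pH 7.5, 10 mM Mg acetate, 0.01% Tween-20, 0.05% BSA; 6-point qHTS titration about 60 µM downward; luminescence read.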
ELG1 genotox: induces genotoxicity in HEK293T cells with luciferase-tagged ELG1; HEK293T ELG1-luciferase reporter, luminescence, 16 h; Potency, µM (highest dose often 46 µM), for the others: top-dose activity change, positive = activation, hits mostly activators; 1.3% of 330,000 active; AID 504466; further: % of control where 0% means no effect; nearly all actives have a fitted effect of over 60% in size
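Luminescence read-out: rising ELG1-luciferase signal, reflecting elevated ELG1 protein under genetic stress, flags genotoxic compounds. Cells were treated for 16 hr at 37 °C before ONE-Glo detection.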
SMN2 splice up: enhancers of SMN2 splice variant expression | HEK293 SMN2-luciferase splicing reporter, luminescence, 30-36 h | Potency, µM (titrated, usually from 46.1 µM), for inactives: top-dose activity change, positive = activation, actives largely listed as activators | 2.8% of 210,000 active; further: % of control where 0% means no effect; nearly all actives have a fitted effect of over 55% in size
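HEK293 cells carry an SMN2 […]–luciferase reporter in which exon 7 inclusion puts luciferase in frame. Cells were plated 10-12 h before compound addition, then incubated 30-36 h at 37C. ONE-Glo luminescence was read; sodium butyrate at 4.5 mM final served as control.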
ELG1 DNA repair: ELG1-dependent DNA repair inhibition. HEK293T ELG1-luciferase reporter, luminescence, 16 h; DNA damage induced by 5-fluorouridine. Potency, µM (series often up to 46.1 µM), for inactives: at the highest dose activity change, negative = inhibition, most hits filed as inhibitors. 2.3% of 330,000 active; further: on the % scale 0 is the no-effect control and ±100 the full control effect; nearly all actives have a fitted effect of over 55% in size
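In this reporter screen, reduction of luminescence relative to DMSO vehicle indicated activity. Compounds and 5-fluorouridine were added together to 2,000 cells per well, incubated for 16 hr at 37 °C, then developed with ONE-Glo.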
Rab9 prom act: activates the Rab9 promoter; Huh7 Rab9 promoter-luciferase reporter, luminescence, 24 h; Potency, µM (top dose mostly 9.22 µM), for inactives: at the top dose activation, negative = inhibition, usual class: activators; 2.8% of 320,000 active; AID 485297; further: % of control where 0% means no effect; nearly all actives have a fitted effect of over 60% in size
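Luminescence from Amplite-detected luciferase (10 minutes, ambient) reports Rab9 promoter activation. Before that, stable Rab9-luciferase Huh7 cells (1500/well, reduced-serum OP-MEM I plus 10% FBS) were exposed to compound for 24 hours at 37C.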
Starred values were filed as active, the others as inactive; ? = inconclusive; . = not tested or not shown; [ ] = another dose, or the depositor's remark. Shown are actives, neighbours in structure and some others; about 9.4% of the full set was active somewhere. The call rests on the fitted dose curve; in most records, active means well fitted curve in the direction sought with a large enough effect; inconclusive means small, poorly fitted or top-dose-only effect, or another doubt; inactive means no such curve, though single readings can be large; an effect the other way counts as inactive or inconclusive. Potency means the concentration at half of the fitted maximal effect.

SMILES	NPC1 prom act	FLuc counter	ELG1 genotox	SMN2 splice up	ELG1 DNA repair	Rab9 prom act
COc1ccc(-c2cc(C(=O)N3CCCC3)no2)cc1	0.4µM*	1.2µM*	2.9µM*	.	?	0.63µM*
Cc1ccccc1Nc1cc(C(=O)NCc2ccco2)c2ccccc2n1	-6%	15µM*	-7%	-9%	?	-4%
COc1ccc(/C=N/Nc2cc(C)nc(N3CCOCC3)n2)cc1	12%	2.4µM*	3%	.	?	19%
O=C1N=C(N2CCCC2)S/C1=C\C=C\c1ccccc1	1.6µM*	0.85µM*	1.6µM*	.	?	0.56µM*
COc1ccc2nc(NC(=O)CCc3cc(OC)c(OC)c(OC)c3)sc2c1	-5%	2%	-12%	-13%	10µM*	-2%
CCSc1ncc(/C=N/Nc2ccc([N+](=O)[O-])cc2)n1C	0.79µM*	?	?	?	?	0.71µM*
c1ccc(-n2cnc3ccccc32)cc1	13%	?	-13%	-16%	?	20%
Cc1ccc(Cn2ccc(NC(=O)c3cc(-c4ccccc4)on3)n2)cc1	-5%	6%	3%	-1%	-8%	-4%
CCOC(=O)c1c(C)[nH]c(C(=O)C(C)Cl)c1C (configuration not stated)	-9%	1%	-3%	-12%	6%	-2%
COC(=O)CCC(=O)c1oc2ccccc2c1NC(=O)CCCN1C(=O)c2ccccc2C1=O	6%	-4%	-1%	-19%	-6%	4%
CN(C)S(=O)(=O)c1cccc(NC(=O)c2ccccc2OCc2ccc(F)cc2)c1	-6%	1%	-12%	.	21µM*	1%
Clc1ccccc1OCc1nc(-c2ccc(Br)o2)no1	30%	15µM*	23µM*	?	?	?
Cc1cc(C)n2nc(CNC(=O)c3c(F)cccc3F)nc2n1	.	-6%	.	-3%	.	.
O=C(NCc1ccccc1Cl)c1nnc(Cc2ccc(Cl)cc2)o1	.	-3%	.	10%	.	.
Cc1ccc(S(=O)(=O)Nc2ccccc2C(=O)c2ccc(C)c(C)c2)cc1	.	.	.	-1%[9.22 µM]	.	.
COc1ccc(CCC(=O)Nc2nc(-c3ccncc3)cs2)cc1	-2%	?	-5%	-11%	-4%	25%
N#Cc1c(NC(=O)c2ccc([N+](=O)[O-])o2)sc2c1CCC2	1.6µM*	4.8µM*	?	.	?	1.6µM*
c1ccc(-c2nnc(N3CCN(c4ccccn4)CC3)c3ccccc23)cc1	-2%	-7%	-34%	.	13µM*	-1%
O=C(CN1CCOCC1)N/N=C/c1ccc(-c2ccc(C(=O)O)cc2)o1	-2%	-12%	-1%	.	9%	-1%
NCCn1oc(=O)[nH]c1=O	.	.	.	-2%	.	.
O=C(O)C1CC2(C1)CC(C(=O)O)C2 (configuration not stated)	.	.	.	-18%[9.22 µM]	.	.
Nc1ncc(S(=O)(=O)NCc2cccc(Cl)c2)cn1	.	0%	.	.	.	.
C/C(=N\NC(=O)c1cccc(N/N=C(\C)c2ccncc2)c1)c1ccncc1	6%	?	-5%	9%	?	19%
O=C(CSc1cn(CCNC(=O)c2ccccc2F)c2ccccc12)Nc1ccc2c(c1)OCCO2	.	13µM*	.	-16%	.	.
Cc1nc(NC(=O)/C=C/c2ccccc2)sc1C(=O)N(C)C	24%	13µM*	16%	41%	?	?
N#CC1=C(N)N2C(=C(C#N)C1c1cccc(Br)c1)Nc1ccccc12 (configuration not stated)	-14%	0%	-12%	-54%	2.9µM*	-24%
